TMEM16A act: activates or potentiates the mouse TMEM16A chloride channel; Q8BHY3; HEK293 TMEM16A/YFP-H148Q/I152L, iodide quench fluorescence; hits give low values; B-score at 10 µM; 340,000 tested, 0.3% active;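 active = fluorescence-ratio B-score plate-corrected deviation score at least 3 library SD below zero, with starting fluorescence score within 5 deviations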;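 note: channel opened by trigger with iodide after compound preincubation; score built on the fluorescence ratio of max minus min over baseline; more negative score means more quench and so TMEM16A activation or potentiation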
Kir21 inh: Kir2.1 (mouse) channel inhibition; P35561; HEK293-Kir2.1, FluxOR thallium flux fluorescence; hits give low values; B-score at 10 µM; 310,000 tested, 0.85% active; AID 1672;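 active = fluorescence ratio B-score at or below minus 3 SD of library scores, with starting-brightness B-score within 2 SD, cut at about -4.2 in these data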;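 note: channel flux triggered by added potassium and thallium sulfate stimulus; B-score of peak minus minimum fluorescence over baseline after thallium stimulus; more negative B-score means stronger Kir2.1 block with less thallium influx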
Target sequence (P35561 whole entry, looked up): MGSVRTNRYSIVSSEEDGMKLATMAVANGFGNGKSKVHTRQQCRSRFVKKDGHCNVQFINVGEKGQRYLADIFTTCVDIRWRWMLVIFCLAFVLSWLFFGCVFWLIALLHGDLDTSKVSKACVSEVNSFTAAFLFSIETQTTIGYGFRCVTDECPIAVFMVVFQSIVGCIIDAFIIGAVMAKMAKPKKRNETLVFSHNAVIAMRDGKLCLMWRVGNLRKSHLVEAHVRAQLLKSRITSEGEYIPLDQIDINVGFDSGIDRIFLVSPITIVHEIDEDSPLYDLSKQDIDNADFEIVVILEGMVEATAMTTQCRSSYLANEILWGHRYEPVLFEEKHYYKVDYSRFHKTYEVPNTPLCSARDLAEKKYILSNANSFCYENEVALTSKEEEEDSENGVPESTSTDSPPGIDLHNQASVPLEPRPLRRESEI
KCNK3 inh: human KCNK3 channel inhibition, primary screen. B-score at 10 µM. AID 602410. O14649. 340,000 tested, 0.84% active. CHO-KCNK3 thallium flux, FluxOR fluorescence; hits give low values;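 active = B-score under library mean minus 4 SD, starting fluorescence ratio at most library mean plus 5 SD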;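 note: more negative B-score means stronger inhibition of thallium flux through KCNK3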
TMEM16A inh: blocks the mouse calcium-activated chloride channel TMEM16A | Q8BHY3 | HEK293 TMEM16A/YFP iodide influx fluorescence, ionomycin | normalized B-score (activity score, 25-100; higher = stronger inhibition) at 10 µM | 310,000 tested, 1.2% active;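 active = ratio plate-corrected score three or more library SD toward inhibition, starting fluorescence score within five deviations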;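 note: score derived from kinetic fluorescence span divided by baseline fluorescence per well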
KCNK9 inh: human KCNK9 channel inhibition; Q9NPC2; HEK293 KCNK9, FluxOR thallium flux fluorescence; hits give low values; B-score at 10 µM; 310,000 tested, 1.2% active;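 active = ratio B-score over 3 SD below the library mean, with starting fluorescence within 5 SD of its mean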;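 note: negative B-score means less thallium flux so channel inhibition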
Each line names hits and unclear results; the compound was inactive in the other large screens. In the library only some 3.5% were active in any assay of this set; here they are far more common.

CCc1cccc(CC)c1NC(=O)COC(=O)C1(c2ccc(Cl)cc2)CCCC1	KCNK9 inh -7.1
C(=N\Nc1nc(Nc2ccccc2)nc(N2CCOCC2)n1)/c1c[nH]c2ccccc12	TMEM16A inh 25 (no result: TMEM16A act, KCNK3 inh)
Cc1ccc(S(=O)(=O)CCC(=O)OC(C)C(=O)N2CCc3ccccc32)cc1 (configuration not stated)	none
COc1cccc(CN(CC(=O)NCc2ccccc2)C(=O)c2csnn2)c1	none
COc1cc(/C=C2/SC(=S)N(c3c(C)n(C)n(-c4ccccc4)c3=O)C2=O)ccc1O	TMEM16A act -8.09
COc1ccc(OCC(=O)Nc2cc(OC)ccc2N2CCCCC2)cc1	KCNK9 inh -7.9
Clc1ccc(OCCCN2CCCCC2)c(Br)c1	TMEM16A act -14
CCOc1c(Br)cc(CNC2CCCCCCC2)cc1OC	Kir21 inh -4.3
C/C(=N/NC(=O)c1ccc(Br)o1)c1cccc(NC(=O)c2ccc(F)cc2)c1	none
CNCCCOc1ccc(C(C)(C)c2ccccc2)cc1	none (no result: TMEM16A act, KCNK3 inh, TMEM16A inh)
C=CCNC(=S)/N=c1/ccccn1CC	none
COc1ccc(-c2nc3cc(C)ccn3c2NCc2ccc3c(c2)OCO3)cc1	none
COc1ccc(S(=O)(=O)Nc2ccc(Cc3ccncc3)cc2)cc1OC	TMEM16A inh 25
COc1cc(C(=S)N2CCOCC2)ccc1OC(=O)c1cccc(C)c1	TMEM16A inh 25
COc1ccc(CC(=O)N/N=C(\C)c2cccc(NC(=O)C3CC3)c2)cc1	none (no result: TMEM16A inh)
O=S(CC(O)COCc1ccc(Cl)cc1)c1ccccn1 (configuration not stated)	TMEM16A act -8.1
CN1CCN(C2=CC3=CC(=C(C#N)C#N)CCC3CC2)CC1 (configuration not stated)	TMEM16A act -41 (no result: Kir21 inh, TMEM16A inh, KCNK9 inh)
Cc1ccc(C2CC(=O)C=C(O)C2)cc1 (configuration not stated)	TMEM16A inh 100
CCOCC(=O)Nc1c(C(=O)N2CCN(c3ncccn3)CC2)oc2ccccc12	none
Cc1ccc(NC(=O)CSCC(=O)Nc2ccccc2N2CCCC2)cc1	Kir21 inh -6.7
COc1ccc(CNc2oc(-c3cccc4ccccc34)nc2C#N)cc1	KCNK9 inh -7.3
O=C(O)CN1C(=O)SC(Nc2ccccc2C(=O)O)C1=O (configuration not stated)	none
CC(Oc1cc2oc(=O)c3c(c2cc1Cl)CCC3)C(=O)NCCCn1ccnc1 (configuration not stated)	none
CC(C)CC(=O)OCc1cn(-c2ccccc2)nn1	none
O=C(CSc1nnc(NC(=O)c2ccc(F)cc2F)s1)NC1CC1	none
COCCNC(=O)c1cc(S(=O)(=O)N2CCOCC2)ccc1SCc1cccc(OC)c1OC	none
COc1ccc(NC(=O)C2CSC(C)(C)N2C=O)cc1 (configuration not stated)	none
O=S(=O)([N-]c1nc2ccccc2nc1-[n+]1ccc(CCCc2ccccc2)cc1)c1cccs1	KCNK9 inh -6.82
Cc1ccc(C(=O)NC(C)c2ccc(F)cc2)cc1 (configuration not stated)	none
O=[N+]([O-])c1ccc(O)c(N=Cc2sc3ccccc3c2O)c1	none
CCC(C)NC(=O)Cn1cnc2sc(C)c(S(=O)(=O)N3CCCCC3)c2c1=O (configuration not stated)	none
CC(=O)N1CCN=C1SCc1cccc(F)c1	none
Cc1ccc(OCCCCNC2CCCC(C)C2C)c(C)c1 (configuration not stated)	Kir21 inh -7.41
O=C(c1ccco1)N(Cc1ccc([N+](=O)[O-])cc1)c1ccc(Br)cc1	KCNK9 inh -6.9
Cc1ccc(C(=O)c2cc([N+](=O)[O-])ccc2N2CCCCC2)c(C)c1	KCNK9 inh -7.5
Cc1cccc(OCC(=O)Nc2ccc3c(c2)nc(CCN2CCN(c4ccccn4)CC2)n3C)c1	TMEM16A inh 100
Cc1ccc(Cl)c(OCCCCN(C)Cc2ccccc2)c1	Kir21 inh -9.5
CC1(C)C(=O)OC(c2ccccc2)C2(CCCC2)C1=O (configuration not stated)	none
Cc1ccc(C2CC(=O)NC(SCc3ccccc3)=C2C#N)cc1 (configuration not stated)	Kir21 inh -4.3
CC1CCCC2(C1)NC(=S)N(c1ccccc1)N2 (configuration not stated)	none
Cc1ccc(S(=O)(=O)Cc2cc(F)c([N+](=O)[O-])cc2[N+](=O)[O-])cc1	KCNK3 inh -10
COc1cc(/C=C2\SC(=O)N(c3cccc(Cl)c3)C2=O)cc([N+](=O)[O-])c1O	TMEM16A act -5.6 (no result: Kir21 inh, TMEM16A inh, KCNK9 inh)
Cc1cc(C)c(S(=O)(=O)Cc2ccccc2)c(Cl)n1	none
Cc1cccc(NC(=O)c2cc3cc([N+](=O)[O-])ccc3s2)n1	none
CCc1nnc(NS(=O)(=O)c2ccc(NC(=O)c3ccc(Cl)cc3)cc2)s1	none
COc1ccc(-c2oc(NC(=O)CSc3ncn[nH]3)c(C#N)c2-c2ccc(OC)cc2)cc1	KCNK3 inh -13, TMEM16A inh 25
Cc1ccc(NC(=O)CCN2C(=O)OC(C)(C)C2(C)O)cc1 (configuration not stated)	none
CCOc1ccc(N2CC(C(=O)Nc3nnc(Cc4ccccc4)s3)CC2=O)cc1 (configuration not stated)	none
COc1ccc(Cn2nnnc2C(c2cccs2)N2CCN(c3ccccc3)CC2)cc1 (configuration not stated)	none
Cc1occc1C(=O)N1CCCC(N2CCN(c3cccc(C(F)(F)F)c3)CC2)C1 (configuration not stated)	none
CCC(C(=O)OCC(=O)Nc1cc(Cl)ccc1Cl)c1ccccc1 (configuration not stated)	TMEM16A inh 25
CCOC(=O)c1c(C)[nH]c(C)c1C(=O)COC(=O)c1cc2ccccc2cc1OC	KCNK9 inh -7.7
COc1ccc(CCNC(=O)c2ccc3c(c2)N(Cc2ccc(F)cc2)CCS3)c(OC)c1	none
O=C(Nc1ccc(CN2CCOCC2)cc1)c1ccc(-c2cc(Cl)ccc2Cl)o1	none
O=C(c1cccnc1)N1C2CCC1CC(O)(c1ccc(F)cc1)C2 (configuration not stated)	none
O=[N+]([O-])c1ccc(/C=N/Nc2nc(N3CCCCCC3)nc(N3CCCCCC3)n2)o1	KCNK9 inh -7
COc1cc(NC(=O)c2cc3c(=O)n(C)c4ccccc4c3n2C)cc(OC)c1OC	none
COc1ccc(/C=N/NC(=O)c2cccc(COCC(F)(F)C(F)F)c2)cc1	none
CCCCOc1ccc(-c2nnn(C(C)C(=O)OCC)n2)cc1 (configuration not stated)	KCNK9 inh -7.2
CCOC(=O)c1ccc2c(c1)nc(SC(C)C(=O)NCC1CCCO1)n2CC (configuration not stated)	none (no result: Kir21 inh, TMEM16A inh, KCNK9 inh)
Cc1ccnc2nc(C(=O)Nc3ccc(N4CCOCC4)cc3)nn12	TMEM16A act -11
Fc1ccc(NC(=S)Nc2ccccc2N2CCOCC2)cc1Cl	Kir21 inh -7.4
O=C1OC(c2ccccc2)(c2cc(Br)ccc2O)c2ccccc21 (configuration not stated)	KCNK3 inh -9.8 (no result: Kir21 inh, TMEM16A inh, KCNK9 inh)
O=S(=O)(c1ccccc1)c1nc(Nc2cccc(O)c2)sc1Cl	Kir21 inh -5.5, TMEM16A inh 100

Screening data: PubChem, Johns Hopkins Ion Channel Center
